Compound activity: PubChem BioAssay, National Center for Advancing Translational Sciences (NCATS)
Rango release inh: inhibition of RanGTP-driven Rango-importin beta dissociation | Potency, µM (series often up to 46.1 µM), without a hit: at the highest dose activity change, negative = inhibition | O95149+P62826 | AID 540253 | 340,000 compounds, 0.071% hits | Biochemical FRET Rango-importin beta, RanGTP-induced dissociation; calls by dose curve; also: potency is read from the fitted curve at half-maximal effect; % of control where 0% means no effect; nearly all actives have a fitted effect of over 45% in size
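Compounds sat 5 min at room temperature with 0.1 uM Rango biosensor plus 0.25 uM importin beta, then FRET pre-read. RanGTP-RCC1 (0.6 uM Ran, 2mM GTP, 0.2 uM RCC1) added for 45 min, and the CFP/YFP post-read measured blocked complex dissociation.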
A-T KAP1 phos: potential ataxia-telangiectasia treatment. Potency, µM (series often up to 57.5 µM), for the others: at the highest dose activation, most hits filed as activators. F2112 A-T fibroblasts, KAP-1 phosphorylation AlphaLISA; neocarzinostatin DNA damage 30 min before lysis. 320,000 compounds, 0.19% hits; also: potency is read from the fitted curve at half-maximal effect; % of control where 0% means no effect; nearly all actives have a fitted effect of over 45% in size
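ATM-like activity read as KAP-1 phosphorylation via AlphaLISA donor/acceptor antibody pairs after lysis and 6 hr at 25C. Cells were ATM-null patient fibroblasts (F2112, hTERT), dosed 60 min, then exposed to the DSB inducer NCS for 30 min.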
IL-2 act: IL-2 activation; activation, % (series mostly up to about 46 µM); IL-2 activation reporter assay, cell-based qHTS; stimulated with anti-CD3/CD4/CD28 beads; in transgenic mouse T cells; 360,000 compounds, 0.065% hits; in the data active = activation above about 50%; inconclusive = mostly about 30% to 49%; also: 0% is about no effect
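Using fluorescent plate cytometry, EGFP and DsRed are detected in transgenic mouse T cells stimulated 18 h at 37 degrees C with antibody-coated beads after 60 min compound pretreatment.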
Rango-impB inh: Rango-importin beta binding inhibition. AID 540263. Q14974. Rango CFP/YFP FRET sensor + importin beta, 45 min. Potency, µM (doses to about 92.2 µM), for the others: top-dose inhibition of complex formation. 340,000 compounds, 0.031% hits; calls by dose curve;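 also: potency is read from the fitted curve at half-maximal effect; 0% = DMSO wells and 100% = buffer wells lacking importin beta; nearly all actives have a fitted effect of over 15% in size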
Target sequence (Q14974 whole entry, looked up): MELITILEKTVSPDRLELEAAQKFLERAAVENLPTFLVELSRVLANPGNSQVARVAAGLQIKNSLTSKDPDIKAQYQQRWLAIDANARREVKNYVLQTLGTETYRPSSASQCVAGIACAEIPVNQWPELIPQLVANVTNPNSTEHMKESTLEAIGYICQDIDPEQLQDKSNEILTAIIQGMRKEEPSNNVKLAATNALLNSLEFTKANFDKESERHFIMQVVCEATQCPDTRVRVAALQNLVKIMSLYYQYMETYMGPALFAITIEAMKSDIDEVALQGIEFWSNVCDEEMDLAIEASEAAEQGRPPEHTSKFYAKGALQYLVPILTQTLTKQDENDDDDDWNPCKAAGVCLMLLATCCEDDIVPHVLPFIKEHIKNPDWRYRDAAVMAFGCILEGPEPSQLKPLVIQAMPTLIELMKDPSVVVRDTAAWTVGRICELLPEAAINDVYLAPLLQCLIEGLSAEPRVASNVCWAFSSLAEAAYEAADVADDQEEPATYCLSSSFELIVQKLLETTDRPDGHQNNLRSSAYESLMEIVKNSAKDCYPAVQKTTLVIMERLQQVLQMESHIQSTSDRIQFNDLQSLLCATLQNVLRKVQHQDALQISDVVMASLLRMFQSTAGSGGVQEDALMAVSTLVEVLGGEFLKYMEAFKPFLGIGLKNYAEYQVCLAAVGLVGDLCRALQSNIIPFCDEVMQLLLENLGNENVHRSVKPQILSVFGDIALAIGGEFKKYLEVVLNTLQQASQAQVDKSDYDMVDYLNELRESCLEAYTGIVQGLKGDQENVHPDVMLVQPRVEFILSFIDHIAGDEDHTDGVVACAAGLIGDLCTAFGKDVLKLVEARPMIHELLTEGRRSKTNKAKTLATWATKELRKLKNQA
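Inhibition scored from the CFP 486 nm/YFP 530 nm FRET ratio 45 min after adding 0.125 microM importin beta to 50 nM Rango biosensor preincubated 5 min with compound (room temperature, PBS with DTT, Tween-20, BSA). No-importin wells as positive control.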
PKM2 activator: PKM2 (human) enzyme activation. P14618. purified PKM2, Kinase-Glo ATP luminescence, activation; response scale: 0% is enzyme alone, no compound. Potency, µM (series often up to 57.5 µM), for inactives: at the top dose activation, usual class: activators. 260,000 compounds, 0.34% hits; also: potency is read from the fitted curve at half-maximal effect; % is scaled to controls: 0 for no effect and ±100 for the full control effect; nearly all actives have a fitted effect of over 55% in size
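hPK-M2, >95% pure; 0.1 mM ADP / 0.5 mM PEP final; imidazole pH7.2 buffer w/ 7 mM MgCl2, 50 mM KCl; 1 h RT; Kinase-Glo lum. Intermediate enzyme activity for dual inhibitor/activator qHTS.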
HeLa tox: counter-screen for pyruvate kinase M2 activators: HeLa cytotoxicity | shares compounds with PKM2 activator | HeLa viability, CellTiter-Glo ATP luminescence, 24 h | activity change, negative = cytotoxicity, % at 57.5 µM | 230 tested, under 10 active; also: % of control where 0% means no effect
Numbers without * were called inactive; ? = inconclusive; / = no result given; [ ] = remark or other dose. Only some compounds are listed: those with a hit (about 0.59% of all), similar ones and a draw of the others. Unless noted, calls follow the shape of the dose curve; as a rule, active = well fitted curve in the direction sought with a large enough effect; inconclusive = small, poorly fitted or top-dose-only effect, or another doubt; inactive = no such curve, though single readings can be large; an effect the other way counts as inactive or inconclusive.

SMILES | Rango release inh | A-T KAP1 phos | IL-2 act | Rango-impB inh | PKM2 activator | HeLa tox
CCOC(=O)CN1C(=O)S/C(=C/c2ccc(N3CCCCC3)o2)C1=O | ? | -6% | 11 | ? | -2% | /
O=C(CN1C(=O)N/C(=C\c2cccn2-c2cccc(C(=O)O)c2)C1=O)Nc1ccccc1F | / | / | / | / | / | -4
Cn1c2ccccc2c2cnn(CC(=O)Nc3cccc(F)c3)c(=O)c21 | 16% | -6% | 0 | -1% | 3% | /
O=S(=O)(c1ccc(Cl)cc1)N1CCN(S(=O)(=O)c2ccc3c(c2)OCCO3)CC1 | / | / | / | / | / | ?
CC1CCN(C(=O)c2ccc(NS(=O)(=O)c3cccc4cccnc34)cc2)CC1 | -11% | -2% | -5 | 5% | 2.8µM* | -10
O=S(=O)(c1ccc2ccccc2c1)N1CCN(S(=O)(=O)c2c(F)cccc2F)CC1 | 0% | 7% | -1 | 1% | / | ?
CC(NC(=O)CSC(=S)N1CCCC1)c1ccc(S(N)(=O)=O)cc1 (stereo unspecified) | -3% | 3% | -2 | -1% | / | /
O=C(Nc1cccc(C(F)(F)F)c1)c1ccc2sc([C@@H]3O[C@H](CO)[C@H](O)[C@H](O)[C@H]3O)nc2c1 | / | / | 0 | / | / | /
CCCN(CC(=O)Nc1ccccc1C)C(=O)c1cccc(-n2cnnn2)c1 | 0% | 2% | 0 | 0% | -1% | /
Cc1ccc(NC(=O)COc2coc(CN3CCc4ccccc43)cc2=O)cc1Cl | -9% | -9% | -3 | 2% | / | /
COc1cccc(/C=C/C(=O)N2CCN(S(=O)(=O)c3ccccc3)CC2)c1 | / | / | -4 | / | / | /
CNS(=O)(=O)c1cccc(C(=O)OCC(=O)c2ccc3[nH]c(=O)[nH]c3c2)c1 | -1% | 9% | -3 | -3% | / | /
CCc1cc2c(s1)c1cnn(Cc3ccccc3F)c(=O)c1n2C | / | / | / | / | / | ?
COc1cccc(S(=O)(=O)N2CCN(S(=O)(=O)c3ccc4c(c3)OCCO4)CC2)c1 | / | / | / | / | / | 2
O=C(NCc1ccccc1Cl)c1ccc(S(=O)(=O)NCc2ccco2)cc1 | 3% | 0% | -2 | -1% | / | /
COc1cc2cc(C#N)c(SCC(=O)Nc3cc(C)on3)nc2cc1OC | 11% | 3% | -1 | 1% | 0.22µM* | -5
CCOC(=O)CN1C(=O)N[C@@H](c2ccccc2)[C@H](C(C)=O)[C@H]1C | 13% | / | 0 | 0% | 0%[11.5 µM] | /
CSc1cc2c(s1)c1cnn(Cc3ccccc3F)c(=O)c1n2C | / | / | / | / | / | 6
Cc1cccc(CN2CCN(c3nc4nonc4nc3NC3CC3)CC2=O)c1 | -3% | 0% | -1 | 3% | 3.5µM* | -4
O=C(CN1C(=O)NC(c2ccccc2)(c2ccccc2)C1=O)NCCc1ccc(F)cc1 | -10% | -6% | 0 | 4% | / | /
CCc1noc(C)c1C(=O)OC(C)C(=O)Nc1ccc(Cl)cn1 (stereo unspecified) | 0% | 0% | -1 | 2% | / | /
O=S(=O)(c1ccc2c(c1)OCCO2)N1CCCN(S(=O)(=O)c2c(F)cccc2F)CC1 | 5% | 10% | 0 | 4% | / | -13
O=C(Cn1nnc(-c2ccccc2)n1)N1CCN(S(=O)(=O)c2ccc(Cl)cc2)CC1 | 11% | -4% | -3 | 0% | 2.5µM* | 3
Cc1ccc(S(=O)(=O)N2CCN(C)CC2)c2nsnc12 | -12% | -6% | 1 | -1% | 1% | /
COc1cccc(C2=NOC(C(=O)NCc3ccc(F)cc3)C2)c1 (stereo unspecified) | -3% | -16% | 0 | 2% | 4% | /
COCCOC(=O)c1[nH]c2c(c1C)C(=O)CC(c1ccco1)C2 (stereo unspecified) | 6% | -1% | -3 | 3% | ? | /
Cc1ccc2oc(C(=O)N(C)Cc3ccc(C)o3)c(C)c2c1 | -2% | 20% | -4 | 0% | 6.3µM* | 2
CC(=O)N1CCc2cc(S(=O)(=O)CCC(=O)Nc3cc(C)cc(C)c3)ccc21 | 0% | 2% | 4 | -4% | 2%[0.46 µM] | /
CC(=O)Nc1cc(-c2cccnc2)cn2c(-c3cccc(C(F)(F)F)c3)cnc12 | / | / | 1 | / | / | /
Cn1c2cc(CO)sc2c2cnn(Cc3ccccc3F)c(=O)c21 | / | / | / | / | / | 3
